According to PubChem BioAssay (Tox21):
Records with an inconclusive call do not appear. A call without a number means that no potency is given here. The source made the active and inactive calls. The call rests on the fitted dose curve.

Target: D(2) dopamine receptor (Homo sapiens) (UniProt P14416)
Experiment: Dopamine D2 receptor (DRD2) small molecule agonists, cell-based qHTS assay (AID 1963594); further: nearly all actives have a fitted effect of over 35% in size
Conditions: HEK293-DRD2 cAMP HTRF, agonist mode, 30 min; series mostly up to 92.4 µM
From the text: National Center for Advancing Translational Sciences [NCATS]
Division of Preclinical Innovation [DPI]
U.S. Environmental Protection Agency [EPA]
National Institutes of Environmental Health Sciences [NIEHS]
National Toxicology Program [NTP]
U.S. Food and Drug Administration [FDA]
DRD2 is the D2 subtype of the dopamine receptor, which is coupled to Gi subtype of G protein-coupled receptor. This G protein-coupled receptor inhibits adenylyl cyclase activity. The DRD2-HEK293 cell line stably expressing D2 dopamine receptor can be used for screening agonists and antagonists of interactions between D2 and its ligands. The Hek293-DRD2 cAMP assay is based on HTRF technology. It measures changes of cAMP accumulation in response to Gi coupled GPCR activation or inhibition.
Tox21 Assay Protocol Summary:
DRD2-Hek293 cells were dispensed at 600 cells/3uL/well in 1536-well white plates using a Multidrop Dispenser. After the assay plates were incubated at a 37 C/5% CO2 incubator for 24 h, 1 uL of Ro20-1724 at final concentration of 0.1 mM was transferred to the assay plate by a Flying Reagent Dispenser. Following Ro20-1724 addition, 23 nL of compound dissolved in DMSO, positive controls or DMSO only was added to the assay plates via Wako pintool station. The assay plates were incubated at room temperature for 10 min. Next, 1 uL of NKH477 at 200nM was added into the plates. After the assay plates were incubated at room temperature for an additional 30 min, 2.5 ul/well of cAMP-d2 and 2.5 ul/well of anti-cAMP-cryptate were added respectively into the assay plates using a Flying Reagent Dispenser. The plates were incubated at room temperature for 1 h. The fluorescence intensity in the plates was measured at 340 nm excitation and 665 & 620 nm emission by an Envision plate reader.

Sequence of D(2) dopamine receptor (Homo sapiens) (P14416 whole entry, looked up): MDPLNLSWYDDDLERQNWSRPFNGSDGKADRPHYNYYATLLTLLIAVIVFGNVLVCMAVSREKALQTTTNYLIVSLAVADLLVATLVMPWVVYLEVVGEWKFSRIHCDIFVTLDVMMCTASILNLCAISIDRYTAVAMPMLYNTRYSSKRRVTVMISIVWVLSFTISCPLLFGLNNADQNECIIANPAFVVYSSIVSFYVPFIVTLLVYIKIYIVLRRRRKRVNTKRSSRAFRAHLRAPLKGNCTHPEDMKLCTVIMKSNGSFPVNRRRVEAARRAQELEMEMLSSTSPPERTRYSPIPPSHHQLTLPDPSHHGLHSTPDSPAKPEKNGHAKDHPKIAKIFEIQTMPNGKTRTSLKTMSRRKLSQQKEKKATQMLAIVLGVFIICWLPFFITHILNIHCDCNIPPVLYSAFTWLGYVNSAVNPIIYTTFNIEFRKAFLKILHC

Structure (SMILES)	Potency
CC(Cc1ccccc1)N(C)Cc1ccco1 (stereo not given)	inactive
CC[N+]1(CCOC(=O)C(O)(c2ccccc2)c2ccccc2)CCCCC1	inactive
CCCCOCN(C(=O)CCl)c1c(CC)cccc1CC	inactive
CC(C)Oc1cccc(NC(=O)c2ccccc2C(F)(F)F)c1	inactive
CCOP(=S)(OCC)SCS(=O)(=O)C(C)(C)C	inactive
OC(Cn1cncn1)(c1ccc(F)cc1)c1ccccc1F (stereo not given)	inactive
CCCCC(=O)Cl	inactive
Oc1cccc(-c2ccccc2)c1	inactive
CN(N=O)c1ccc([N+](=O)[O-])cc1	inactive
O=C(CCl)NCO	inactive
O=c1[nH]c(Cl)c(Cl)cc1Cl	inactive
CNC(=O)Oc1ccc(N(C)C)c(C)c1	inactive
Cc1nnc2n1-c1sc(CCc3ccc(CC(C)C)cc3)cc1C(c1ccccc1Cl)=NC2C (stereo not given)	inactive
CNC(=O)Oc1ccccc1C(C)C	inactive
Oc1cccc(Cl)c1Cl	inactive
O=C(O)CBr	inactive
CC(C)(N)Cc1ccc(Cl)cc1	inactive
O=C(N[C@H]1CN2CCC1CC2)c1cc2ccoc2cn1	inactive
N#Cc1c[nH]cc1-c1cccc2c1OC(F)(F)O2	inactive
O=C(O)c1cc(I)cc(I)c1I	inactive

Structure (SMILES)	Potency
O=C(CCCCl)c1ccc(F)cc1	inactive
CNC(C)Cc1ccc2c(c1)OCO2 (stereo not given)	inactive
c1ccc2cc3c(cc2c1)-c1cccc2cccc-3c12	inactive
N#Cc1cc(I)c(O)c(I)c1	inactive
CC1(C)[C@H](C=C(Cl)Cl)[C@@H]1C(=O)O[C@@H](C#N)c1cccc(Oc2ccccc2)c1	inactive
Oc1ccc2c3c1O[C@H]1[C@@H](O)C=C[C@H]4[C@@H](C2)NCC[C@@]341	inactive
Brc1cccc(-c2ccccc2)c1	inactive
Oc1ccc(I)cc1	inactive
N#CC(C#N)=Cc1ccc(O)c(O)c1	inactive
CCOc1cc(Oc2ccc(C(F)(F)F)cc2Cl)ccc1[N+](=O)[O-]	inactive
CCCCP(CCCC)CCCC	inactive
CSCCCN=C=S	inactive
CCCC(C)C1(CC)C(=O)N=C(S)NC1=O (stereo not given)	inactive
CO/N=C(/C(=O)OC)c1ccccc1COc1ccccc1C	inactive
CN1CCc2cc(Cl)c(O)cc2[C@H]2c3ccccc3CC[C@@H]21	inactive
CC(C)C(Nc1ccc(C(F)(F)F)cc1Cl)C(=O)OC(C#N)c1cccc(Oc2ccccc2)c1 (stereo not given)	inactive
CCOC(=O)CCl	inactive
Cc1ncc(C[n+]2csc(CCO)c2C)c(N)n1	inactive
CC(O)CCl (stereo not given)	inactive
O=[N+]([O-])c1cccc2cccc([N+](=O)[O-])c12	inactive
